This note sets out measurements from PubChem BioAssay (NCI).

About 83,000 compounds went through this panel and 20% of them were active in at least one assay; those are over-represented in the sample as a whole.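 A percent growth of 40 corresponds to 60% growth inhibition; 0 means no net growth; -100 means all cells died. Active threshold: below 10.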 Values without a mark were called inactive. Active and inactive are the calls of the source.

Some test systems named below: NCI-H23 lung; NCI-H226 lung; NCI-H322M lung; HOP-62 NSCLC; NCI-H460 lung; NCI-H522 lung; A549/ATCC NSCLC; 786-0 renal; COLO 205 colon.
Holding throughout (test): NCI-60 one-dose screen, 48 h (100 = growth as untreated, 0 = no growth, -100 = all killed)
Details in all cases: 10 µM unless noted

On to `O=C(C(=O)N1CCCC1)c1cn(CCCn2cc(C(=O)C(=O)N3CCCC3)c3cc(Br)ccc32)c2ccc(Br)cc12`, for which the growth in the experiment on NCI-H23 lung is 80.3%; in the experiment on NCI-H226 lung it was 85.9%; in the experiment with NCI-H322M lung it was 82.3%; in the experiment on HOP-62 NSCLC it was 56.1%; with NCI-H460 lung, 53.4%; with NCI-H522 lung, 62%. Also, the results for the growth in the experiment on A549/ATCC NSCLC, with 786-0 renal and in the experiment on COLO 205 colon were 57.8%, 71.4% and 106%, respectively.
`CS(=O)(=O)c1ccc(Cl)c([N+](=O)[O-])c1`: the growth with NCI-H23 lung was 103%; in the experiment on NCI-H226 lung it was 107%; in the experiment with NCI-H322M lung it was 149%; in the experiment on HOP-62 NSCLC, 105%; in the experiment on NCI-H460 lung it was 86.9%; with NCI-H522 lung, 95.8%. For the same molecule, the growth in the experiment on A549/ATCC NSCLC is 119%; in the experiment on 786-0 renal it was 98.3%; in the experiment on COLO 205 colon, 111%.
For the molecule `CC(C)CCSc1nc(-c2ccc(F)cc2)c(C#N)c(N2CCCCC2)n1`, the growth with NCI-H23 lung is 90.6%; with NCI-H226 lung, 88.8%; in the experiment on NCI-H322M lung, 94.5%; with HOP-62 NSCLC it was 102%; in the experiment on NCI-H460 lung, 93.1%; in the experiment on NCI-H522 lung it was 78.8%. The growth in the experiment on A549/ATCC NSCLC was 83.3%; in the experiment with 786-0 renal, 98.5%; with COLO 205 colon it was 103%.
`COc1ccccc1-[n+]1cc(-c2ccc(-c3ccccc3)cc2)n2c1CCCCC2`: the growth in the experiment on NCI-H23 lung was 2.82% (active); with NCI-H226 lung, 21.8%; with NCI-H322M lung, 20%; in the experiment on HOP-62 NSCLC it was 12.6%; with NCI-H460 lung, 7.28% (active); in the experiment on NCI-H522 lung, -12% (active). Moreover, the values for the growth in the experiment on A549/ATCC NSCLC, in the experiment with 786-0 renal and in the experiment with COLO 205 colon were 10.3%, 18.5% and -7.92% (active), respectively.
In the case of `CC1=CC(=O)OC1C/C=C(\C)CCC1[C@@]2(C)CCC[C@@](C)(C(=O)O)C2CC[C@@]1(C)O` (stereo not given in full), the growth was 68.4% in the experiment with NCI-H23 lung; 43.7% in the experiment with NCI-H226 lung; 55% in the experiment with NCI-H322M lung; 51.7% with HOP-62 NSCLC; 9.27% (active) in the experiment on NCI-H460 lung; 59.3% in the experiment with NCI-H522 lung. In addition, the growth with A549/ATCC NSCLC was 29.3%; in the experiment on 786-0 renal it was 54.6%; in the experiment with COLO 205 colon, 86.7%.
With `Cc1ccc2c(C)c3c(ccc4ccccc43)c[n+]2c1`, the growth was 53.8% in the experiment with NCI-H23 lung; 83.7% with NCI-H226 lung; 86.5% with NCI-H322M lung; 45.7% in the experiment with HOP-62 NSCLC; 74.3% in the experiment with NCI-H460 lung; 74.2% in the experiment on NCI-H522 lung. Moreover, the growth was 41.7% in the experiment on A549/ATCC NSCLC, 70.3% in the experiment with 786-0 renal and 91.5% in the experiment on COLO 205 colon.
Take `CC(C)c1ccc2c(c1)CCC1C2CCCC1(C)NCc1ccccc1` (stereo not given): the growth with NCI-H23 lung was 73%; in the experiment with NCI-H226 lung it was 103%; in the experiment on NCI-H322M lung, 32.6%; in the experiment on HOP-62 NSCLC, 91%; in the experiment on NCI-H460 lung, 71.3%; with NCI-H522 lung, 9.67% (active). The growth in the experiment on A549/ATCC NSCLC is 83.7%; in the experiment with 786-0 renal, 64.7%; with COLO 205 colon, -35.8% (active).
Regarding `COc1cc(C2CC(c3ccccc3)=NN2C=O)ccc1Oc1nc2c(c(=O)n(C)c(=O)n2C)n1C` (stereo not given), the growth was 79% in the experiment on NCI-H23 lung; 79% in the experiment on NCI-H226 lung; 55.4% in the experiment on NCI-H322M lung; 102% in the experiment with HOP-62 NSCLC; 91.3% with NCI-H460 lung; 91.7% with NCI-H522 lung. Moreover, the figures for the growth in the experiment with A549/ATCC NSCLC, in the experiment with 786-0 renal and in the experiment with COLO 205 colon were 61.5%, 98.1% and 105%, respectively.
Take `O=S1(=O)NCCCN1CCNc1nccc(-c2c(-c3cccc(O)c3)nc3sccn23)n1`: the growth with NCI-H23 lung was 83.7%; in the experiment on NCI-H226 lung, 84.9%; in the experiment with NCI-H322M lung, 85.1%; with HOP-62 NSCLC, 118%; in the experiment on NCI-H460 lung, 67.1%; in the experiment with NCI-H522 lung, 76%. Moreover, the values for the growth in the experiment on A549/ATCC NSCLC, in the experiment with 786-0 renal and in the experiment on COLO 205 colon were 124%, 59.3% and 32.6%, respectively.
As for `COc1ccc(Nc2nc(N)nc3c(=O)[nH]ccc23)cc1`, the growth in the experiment on NCI-H23 lung is 85.8%; in the experiment with NCI-H226 lung, 105%; in the experiment on NCI-H322M lung it was 103%; in the experiment with HOP-62 NSCLC, 111%; with NCI-H460 lung it was 107%; in the experiment on NCI-H522 lung, 99.5%. Besides, the growth with A549/ATCC NSCLC is 104%; in the experiment with 786-0 renal it was 106%; in the experiment on COLO 205 colon, 118%.
On to `O=S(=O)(Nc1ccc2ccccc2c1)N1CCCCC1`, for which the growth was 56.6% with NCI-H23 lung; 75.9% with NCI-H226 lung; 92.8% in the experiment on NCI-H322M lung; 62.9% in the experiment on HOP-62 NSCLC; 65.5% in the experiment with NCI-H460 lung; 2.32% (active) in the experiment on NCI-H522 lung. Moreover, the values for the growth in the experiment with A549/ATCC NSCLC, with 786-0 renal and with COLO 205 colon were 68.9%, 70.3% and 69.9%, respectively.
`CCN(CC)CCNC(=O)n1cc(-c2ccncc2)c(-c2cc(Cl)cc(OC)c2)n1`: the growth with NCI-H23 lung is 80.1%; with NCI-H226 lung, 38.7%; in the experiment with NCI-H322M lung, 114%; in the experiment on HOP-62 NSCLC it was 35.9%; with NCI-H460 lung it was 97.9%; with NCI-H522 lung, 92.3%. Also, the figures for the growth with A549/ATCC NSCLC, in the experiment on 786-0 renal and in the experiment with COLO 205 colon were 49.5%, 71.5% and 46.2%, respectively.
On to `CN(C)N1C(=O)c2c(Cl)c(Cl)c(Cl)c(Cl)c2C1=O`, for which the growth in the experiment on NCI-H23 lung was 96.9%; with NCI-H226 lung, 103%; with NCI-H322M lung, 112%; in the experiment on HOP-62 NSCLC, 108%; with NCI-H460 lung it was 110%; in the experiment on NCI-H522 lung it was 94.2%. In addition, the growth in the experiment with A549/ATCC NSCLC is 104%; in the experiment on 786-0 renal it was 103%; in the experiment with COLO 205 colon, 111%.
With `CN1C(=O)N(C)C2C1NN=c1s/c(=C\c3ccc(Br)cc3)c(=O)n12` (stereo not given), the growth in the experiment with NCI-H23 lung is 41.9%; in the experiment with NCI-H226 lung it was 59.8%; in the experiment on NCI-H322M lung it was 49.7%; with HOP-62 NSCLC it was 32.4%; with NCI-H460 lung it was 13.4%; in the experiment with NCI-H522 lung, -14.6% (active). Besides, the figures for the growth with A549/ATCC NSCLC, in the experiment on 786-0 renal and with COLO 205 colon were 38.8%, 30.2% and 0.786% (active), respectively.
On to `CCN1C(=O)N(CC)C2C1NN=c1s/c(=C\c3ccc(Br)cc3)c(=O)n12` (stereo not given), for which the growth in the experiment on NCI-H23 lung was 29.2%; in the experiment with NCI-H226 lung, 50.7%; in the experiment on NCI-H322M lung it was 45.5%; with HOP-62 NSCLC, 23.8%; in the experiment on NCI-H460 lung it was 7.34% (active); in the experiment on NCI-H522 lung, -49.9% (active). Moreover, the growth was 19.7% in the experiment on A549/ATCC NSCLC, 23.6% in the experiment on 786-0 renal and -34.6% (active) with COLO 205 colon.
